Assay results: PubChem BioAssay (NCI)
This is part of a sample that, as a whole, favours compounds with a hit. Of some 83,000 tested, about 20% had one in any assay.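 Single-dose data. Exposure time 48 hours. Values below 10 considered active.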 Values without a mark were called inactive. The source made the active and inactive calls.

Assays:
Test in all cases: NCI-60 one-dose screen, 48 h (100 = growth as untreated, 0 = no growth, -100 = all killed)
Settings in all cases: 10 µM unless noted
NCI-H23 lung = system: NCI-H23 lung
NCI-H322M lung = system: NCI-H322M lung
HOP-62 NSCLC = system: HOP-62 NSCLC
NCI-H460 lung = system: NCI-H460 lung
HOP-92 NSCLC = system: HOP-92 NSCLC
NCI-H522 lung = system: NCI-H522 lung
A549/ATCC NSCLC = system: A549/ATCC NSCLC
786-0 renal = system: 786-0 renal
COLO 205 colon = system: COLO 205 colon
DU-145 prostate = system: DU-145 prostate

SMILES	growth (NCI-H23 lung)	growth (NCI-H322M lung)	growth (HOP-62 NSCLC)	growth (NCI-H460 lung)	growth (HOP-92 NSCLC)	growth (NCI-H522 lung)	growth (A549/ATCC NSCLC)	growth (786-0 renal)	growth (COLO 205 colon)	growth (DU-145 prostate)
CC(C)CCOc1ccc(-c2n[nH]c(C(F)(F)F)c2-c2cncc(C#N)c2)c(O)c1	-0.157% (active)	12.4%	5.79% (active)	3.48% (active)	-27.9% (active)	-6.89% (active)	10.4%	17.1%	49%	18%
C#CCn1cc(C=C2C(=O)N(C)C(=O)N(C)C2=O)c2cc(Cl)ccc21	110%	102%	107%	106%	107%	88.7%	120%	111%	122%	112%
Clc1ccc(COc2ccc(Nc3ncnc4onc(-c5ccccc5)c34)cc2)cc1	87.1%	82.8%	91.2%	61%	82.9%	71.3%	82.8%	90.7%	93.5%	72.7%
Nc1nc(-c2ccccc2Br)nn1-c1nc2ccccc2s1	98%	105%	105%	100%	99.6%	85.6%	98.4%	104%	110%	110%
O=[N+]([O-])c1cc2c(ccc3occc32)o1	39.5%	61%	63.5%	-28.2% (active)	26.6%	25.7%	26.1%	71.3%	-24.1% (active)	-7.23% (active)
O=C(Nc1ccc(Cl)cc1)N1CCN(c2ccc3nncn3n2)CC1	77.2%	29.8%	-11.4% (active)	-27.3% (active)	-21.8% (active)	-45.1% (active)	-12% (active)	-85.9% (active)	-81.2% (active)	36%
Oc1c(CN2CCN(c3ccccc3F)CC2)cc(Br)c2cccnc12	44.6%	16.7%	-75% (active)	-73.1% (active)	-5.84% (active)	-65% (active)	-65% (active)	-83.5% (active)	-8.74% (active)	-32% (active)
COc1ccccc1C(=O)O/N=C(\N)Cc1cccc2ccccc12	80.9%	97.6%	94.6%	70.7%	91%	85%	70.1%	106%	67.8%	99.1%
CCN1C(=O)N(c2ccccc2)C2Nn3c(s/c(=C4\C(=O)N(C(C)C)c5ccccc54)c3=O)=NC21 (stereo not given)	104%	108%	98.5%	108%	113%	92.1%	104%	101%	111%	120%
OC(c1ccccc1)c1nnc(SCc2ccccc2)n1Cc1ccccc1 (stereo not given)	98.2%	106%	91.5%	106%	58.8%	86.6%	94.1%	95.4%	102%	108%
CCc1ccc(CNCC(O)c2ccccc2)cc1 (stereo not given)	69.1%	75.6%	76.6%	77%	12.7%	77.7%	73.8%	87.5%	7.32% (active)	79.7%
NC1C(N)C(N)C1N (stereo not given)	102%	99.7%	104%	113%	79.6%	91.5%	99.8%	105%	107%	134%
O=c1oc2ccc(I)cc2c(=O)n1-c1ccc(I)cc1F	4.94% (active)	7.17% (active)	-8.24% (active)	0.977% (active)	-10.4% (active)	-16.1% (active)	6.24% (active)	2.44% (active)	44.5%	15.8%
